Data on 17 compounds can be found in PubChem BioAssay (NCATS).

Unmarked numbers belong to inactive results. Records with an inconclusive call do not appear. The source made the active and inactive calls. Unless noted, calls follow the shape of the dose curve; as a rule, active = well fitted curve in the direction sought with a large enough effect; inconclusive = small, poorly fitted or top-dose-only effect, or another doubt; inactive = no such curve, though single readings can be large; an effect the other way counts as inactive or inconclusive.

Test [1] in a line: S16 Schwann cell PMP22 intronic element firefly luciferase assay (AID 624032). Also: nearly all actives have a fitted effect of over 30% in size. Also: potency is read from the fitted curve at half-maximal effect. The method in brief:
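Luciferase reporter of PMP22 intronic-element expression in stably transfected S16 rat Schwann cells, read by ONE-Glo luminescence after 24 h compound exposure at 37 C. Activity scaled between DMSO (0%) and positive-control PTC124; concentration-effect curves quality-classified.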

Test [2] concerns 7G8. The test can be described thus: qHTS profiling for inhibitors of Plasmodium falciparum proliferation (AID 504749). Also: nearly all actives have a fitted effect of over 60% in size. Also: potency is read from the fitted curve at half-maximal effect. To be noted: P. falciparum in erythrocytes, SYBR Green DNA, 72 h; series mostly up to 28.7 µM. In outline:
(§1)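 In a 72 h erythrocytic culture (37 C, humidified, 5% CO2) at 2.5% hematocrit and 0.3% starting parasitemia, compounds were tested; SYBR Green I in detergent lysis buffer stained parasite DNA overnight.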

The subject of test [3] is DIV17. The test is described as above. To be noted: P. falciparum in erythrocytes, SYBR Green DNA, 72 h; series mostly up to 28.7 µM. In outline: as §1
For test [4], the system named is W2. The description is as above. To be noted: P. falciparum in erythrocytes, SYBR Green DNA, 72 h; series mostly up to 28.7 µM. The method in brief: as §1
The target in test [5] is Luciferin 4-monooxygenase (Photinus pyralis) (UniProt P08659). The test can be described thus: Biochemical firefly luciferase enzyme assay for NPC (AID 624030).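 Also: purified P. pyralis luciferase at 10 nM with luciferin and ATP substrate; 0% = DMSO and -100% = full luciferase inhibition by PTC124 control; nearly all actives have a fitted effect of over 70% in size.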 In outline:
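Direct inhibition of firefly luciferase enzyme (10 nM final, 50 mM Tris Acetate) assessed by luminescence within 5 minutes. Percent activity scaled between DMSO and PTC124 positive control, with concentration-effect curves classified by fit quality and response.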

Test [6] deals with CP260. The experiment in a line: qHTS profiling for inhibitors of Plasmodium falciparum proliferation (AID 504749). Also: nearly all actives have a fitted effect of over 60% in size. Also: potency is read from the fitted curve at half-maximal effect. To be noted: P. falciparum in erythrocytes, SYBR Green DNA, 72 h; series mostly up to 28.7 µM. In outline:
as §1
On the technique in general: qHTS replaces the single test concentration by a dilution series.

Test [7] can be described thus: Inducers of the Endoplasmic Reticulum Stress Response (ERSR) in human glioma: Validation (AID 504836). Also: 0% is about no effect. In outline: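 ERSR induction read as luciferase luminescence (Bright-Glo, 10 min at room temperature) in stably transfected human U87-MG glioma cells exposed to compounds for 16 h, using GRP78 as sensor.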
The subject of test [8] is P93_24. The test can be described thus: qHTS profiling for inhibitors of Plasmodium falciparum proliferation (AID 504749). Also: nearly all actives have a fitted effect of over 60% in size. Also: potency is read from the fitted curve at half-maximal effect. To be noted: P. falciparum in erythrocytes, SYBR Green DNA, 72 h; series mostly up to 28.7 µM. In outline:
as §1

Test [9] concerns TAB109. The description is as above. To be noted: P. falciparum in erythrocytes, SYBR Green DNA, 72 h; series mostly up to 28.7 µM. In outline: as §1
Test [10] concerns TAB165. Described as above. To be noted: P. falciparum in erythrocytes, SYBR Green DNA, 72 h; series mostly up to 28.7 µM. The method in brief: as §1
For test [11], the system named is ATS95. The description is as above. To be noted: P. falciparum in erythrocytes, SYBR Green DNA, 72 h; series mostly up to 28.7 µM. The method in brief:
as §1

Test [12] addresses Peroxisome proliferator-activated receptor delta (Homo sapiens) (UniProt Q03181). The test can be described thus: qHTS assay for small molecule agonists of peroxisome proliferator-activated receptor delta signaling (AID 588534; calls by dose curve;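 also: 0% = DMSO basal wells and 100% = positive control agonist at 10 µM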). The method in brief:
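Titration series tested in agonist mode on beta-lactamase reporter cells; 18 hrs at 37 C after a 5 hr pre-incubation. Readout: CCF4 fluorescence, 2 hrs RT. Hill equation gives EC50 and maximal response.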

The target in test [13] is Vitamin D3 receptor (Homo sapiens) (UniProt P11473). The experiment in a line: qHTS assay for small molecule antagonists of vitamin D receptor signaling (AID 588541; calls by dose curve;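 also: receptor activated by calcitriol during compound treatment; % is scaled to controls: 0 for no effect and ±100 for the full control effect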). The method in brief:
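Antagonist-mode beta-lactamase reporter assay: HEK293T VDR-UAS-bla cells were exposed to titrated compound alongside 1-alpha,25-dihydroxyvitamin D3 at 3 nM final for 16 h. Values were normalized to the 50 nM agonist control and DMSO basal, with IC50 and efficacy from Hill equation fits.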

Test [14] shares this target. The test can be described thus: qHTS assay for small molecule agonists of vitamin D receptor signaling (AID 588543; calls by dose curve;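 also: 0% = DMSO basal and 100% = reference agonist control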). The method in brief: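 qHTS in agonist mode: compound titrations stimulate a VDR-driven β-lactamase reporter in HEK293T cells over 16 h at 37 °C. Response normalized to 50 nM 1α,25-dihydroxyvitamin D3 = 100%, DMSO = 0%; Hill fitting gives EC50 and maximal response.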

Test [15] addresses Thyroid hormone receptor beta (Homo sapiens) (UniProt P10828). The experiment in a line: qHTS assay for small molecule agonists of thyroid hormone receptor beta signaling (AID 588545; calls by dose curve). The method in brief: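 HEK 293 TR-UAS-bla; agonist mode; 18 hrs, 37 C; CCF4, ex 405/em 460 and 530 nm; norm. T3 10 nM = 100%, DMSO = 0%; Hill fit → EC50, efficacy.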
Test [16] concerns the target Retinoic acid receptor RXR-alpha (Homo sapiens) (UniProt P19793). The experiment in a line: qHTS assay for small molecule antagonists of retinoid X receptor alpha signaling (AID 588546; active = well fitted inhibition curve with a large enough effect in the signal ratio, with a control signal flat, not every such curve was filed as active; the % refers to the signal ratio; also: % is scaled to controls: 0 for no effect and ±100 for the full control effect). To be noted: HEK293T RXRa-UAS-bla, beta-lactamase ratio, antagonist mode. In outline: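 Beta-lactamase reporter inhibition, read as CCF4 fluorescence ratio (ex 405, em 460/530 nm) after 2 h at RT. HEK293T UAS-bla cells, 2500/well, were stimulated with 9-cis-RA at 500 or 100 nM final alongside test compound for 18 h at 37 C.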

Test [17] deals with Peroxisome proliferator-activated receptor alpha (Homo sapiens) (UniProt Q07869). The experiment in a line: qHTS assay for small molecule agonists of the peroxisome proliferator-activated receptor alpha (PPARalpha) signaling pathway (AID 651778). Also: % of control where 0% means no effect. To be noted: PathHunter PPARalpha complementation, chemiluminescence, 6 h; max response: stronger effect = higher value. The method in brief: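 Chemiluminescence from complemented enzyme reported PPARalpha activation in cells after 6 hr of compound treatment at 37 C. The detection reagent was incubated for 60 min at room temperature, and compounds were scored as agonists.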
Sequence of Peroxisome proliferator-activated receptor alpha (Homo sapiens) (Q07869 whole entry, looked up): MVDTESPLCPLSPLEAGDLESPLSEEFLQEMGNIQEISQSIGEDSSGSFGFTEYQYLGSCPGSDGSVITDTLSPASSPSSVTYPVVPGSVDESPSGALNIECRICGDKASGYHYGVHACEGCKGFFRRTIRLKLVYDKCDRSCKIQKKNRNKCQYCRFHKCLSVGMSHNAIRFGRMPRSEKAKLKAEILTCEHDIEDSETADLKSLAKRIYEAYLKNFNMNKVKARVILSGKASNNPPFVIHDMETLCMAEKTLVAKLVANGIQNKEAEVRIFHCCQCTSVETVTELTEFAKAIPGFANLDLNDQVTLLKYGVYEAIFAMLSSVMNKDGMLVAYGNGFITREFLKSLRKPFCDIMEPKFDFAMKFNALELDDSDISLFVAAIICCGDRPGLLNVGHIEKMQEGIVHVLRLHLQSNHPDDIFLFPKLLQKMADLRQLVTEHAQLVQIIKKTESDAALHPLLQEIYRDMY

Test [18] in a line: qHTS assay for small molecule agonists of the antioxidant response element (ARE) signaling pathway measured by Nrf2-dependant transcriptional activity - cell viability counter screen (AID 720653; active = well fitted curve in the direction sought with a large enough effect in the repeat runs; an effect the other way counts as inactive or inconclusive; also: % is scaled to controls: 0 for no effect and ±100 for the full control effect). To be noted: ARE-bla HepG2 viability, CellTiter-Glo ATP luminescence, 16 h; max response: stronger effect = lower value. The method in brief: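 Cytotoxicity counter screen: intracellular ATP quantified by CellTiter-Glo luminescence in the same ARE-bla HepG2 plates, after 16 h compound exposure and a 2 h beta-lactamase substrate step.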

Sequence of Luciferin 4-monooxygenase (Photinus pyralis) (P08659 whole entry, looked up): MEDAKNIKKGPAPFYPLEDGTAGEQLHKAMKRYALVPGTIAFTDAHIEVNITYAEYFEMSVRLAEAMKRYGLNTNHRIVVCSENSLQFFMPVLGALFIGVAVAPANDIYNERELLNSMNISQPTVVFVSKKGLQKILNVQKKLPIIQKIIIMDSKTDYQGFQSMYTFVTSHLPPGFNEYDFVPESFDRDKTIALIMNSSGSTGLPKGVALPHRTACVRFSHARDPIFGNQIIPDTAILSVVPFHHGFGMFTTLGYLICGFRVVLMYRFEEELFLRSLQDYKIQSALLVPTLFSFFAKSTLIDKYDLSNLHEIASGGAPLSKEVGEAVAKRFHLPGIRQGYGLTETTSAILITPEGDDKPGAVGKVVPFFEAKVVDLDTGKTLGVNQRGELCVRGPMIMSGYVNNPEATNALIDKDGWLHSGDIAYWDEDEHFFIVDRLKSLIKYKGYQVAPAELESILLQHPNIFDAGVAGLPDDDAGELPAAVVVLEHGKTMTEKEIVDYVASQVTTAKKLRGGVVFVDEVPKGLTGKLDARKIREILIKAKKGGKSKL
Sequence of Vitamin D3 receptor (Homo sapiens) (P11473 whole entry, looked up): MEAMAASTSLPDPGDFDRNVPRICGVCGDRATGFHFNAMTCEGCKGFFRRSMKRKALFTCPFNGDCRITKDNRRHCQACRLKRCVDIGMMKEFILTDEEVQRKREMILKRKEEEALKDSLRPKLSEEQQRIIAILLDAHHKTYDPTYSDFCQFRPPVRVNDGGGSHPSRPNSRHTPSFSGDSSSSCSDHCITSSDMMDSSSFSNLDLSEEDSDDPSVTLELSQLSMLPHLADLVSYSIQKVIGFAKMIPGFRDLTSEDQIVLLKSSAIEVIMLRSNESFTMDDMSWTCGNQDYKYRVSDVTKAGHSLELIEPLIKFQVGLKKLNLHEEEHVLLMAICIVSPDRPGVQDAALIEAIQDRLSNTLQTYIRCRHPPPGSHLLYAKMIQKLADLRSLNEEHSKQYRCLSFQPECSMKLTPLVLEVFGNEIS
Sequence of Peroxisome proliferator-activated receptor delta (Homo sapiens) (Q03181 whole entry, looked up): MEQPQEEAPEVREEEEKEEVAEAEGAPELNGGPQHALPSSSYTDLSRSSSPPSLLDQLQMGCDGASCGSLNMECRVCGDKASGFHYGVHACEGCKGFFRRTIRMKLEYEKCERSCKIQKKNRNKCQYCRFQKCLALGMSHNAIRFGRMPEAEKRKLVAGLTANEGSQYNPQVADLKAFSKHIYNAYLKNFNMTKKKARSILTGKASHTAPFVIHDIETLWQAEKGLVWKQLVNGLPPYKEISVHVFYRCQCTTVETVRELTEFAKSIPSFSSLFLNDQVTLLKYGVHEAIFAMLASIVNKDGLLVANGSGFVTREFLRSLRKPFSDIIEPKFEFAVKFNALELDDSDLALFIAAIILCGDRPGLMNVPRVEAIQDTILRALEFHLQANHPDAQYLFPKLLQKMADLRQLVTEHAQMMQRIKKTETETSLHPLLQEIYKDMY
Sequence of Thyroid hormone receptor beta (Homo sapiens) (P10828 whole entry, looked up): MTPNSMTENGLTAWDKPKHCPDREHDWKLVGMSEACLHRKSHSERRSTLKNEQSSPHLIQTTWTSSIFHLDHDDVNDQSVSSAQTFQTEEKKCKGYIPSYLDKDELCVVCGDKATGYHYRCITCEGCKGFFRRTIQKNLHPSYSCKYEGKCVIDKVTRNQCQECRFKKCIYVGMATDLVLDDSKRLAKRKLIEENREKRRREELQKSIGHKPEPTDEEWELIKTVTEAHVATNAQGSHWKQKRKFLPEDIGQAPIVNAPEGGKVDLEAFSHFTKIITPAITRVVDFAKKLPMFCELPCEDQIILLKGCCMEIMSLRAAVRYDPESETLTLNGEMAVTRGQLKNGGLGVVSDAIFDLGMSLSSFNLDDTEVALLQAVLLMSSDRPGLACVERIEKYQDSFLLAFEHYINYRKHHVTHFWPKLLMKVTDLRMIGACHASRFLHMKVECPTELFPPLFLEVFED
Sequence of Retinoic acid receptor RXR-alpha (Homo sapiens) (P19793 whole entry, looked up): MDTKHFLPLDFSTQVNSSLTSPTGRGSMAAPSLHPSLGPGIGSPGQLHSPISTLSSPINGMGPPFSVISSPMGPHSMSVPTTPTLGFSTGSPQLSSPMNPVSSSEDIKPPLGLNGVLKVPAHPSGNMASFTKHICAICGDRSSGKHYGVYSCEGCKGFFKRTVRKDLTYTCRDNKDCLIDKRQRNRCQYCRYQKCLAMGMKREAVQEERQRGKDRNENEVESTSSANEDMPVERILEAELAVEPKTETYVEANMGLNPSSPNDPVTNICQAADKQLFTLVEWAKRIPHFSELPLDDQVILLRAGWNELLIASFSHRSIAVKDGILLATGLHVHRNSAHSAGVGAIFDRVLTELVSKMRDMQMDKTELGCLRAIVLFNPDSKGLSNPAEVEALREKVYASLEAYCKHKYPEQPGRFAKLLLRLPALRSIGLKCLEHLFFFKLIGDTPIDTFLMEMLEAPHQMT

Consider `C#CC1(O)C=CC2C3CCC4=CC(=O)CCC4C3CCC21CC` (stereo unspecified), for which the Potency in [1] is 6.42 µM (active); in test [2], 12.6 µM (active); in [3], 9.53 µM (active); in [4], 6.01 µM (active).
For the compound `C[C@]12CC[C@H]3[C@@H](CC[C@@]45O[C@@H]4C(=O)C(C#N)C[C@]35C)[C@@H]1CC[C@@H]2O` (stereo partly specified), the Potency entry in test [5], in [2] and in [6] was “inactive” in each case.
Take `CC(C)(C)c1ccc(/C=C/C(=O)Nc2ccc3c(c2)OCCO3)cc1`: in test [7], the call was inactive.
With `C=CC[C@]1(O)CCC2C3CCC4=CCCCC4C3CCC21C` (stereo partly specified), the Potency result in test [5], in [6], in test [3], in test [8], in [9] and in test [10] was “inactive” in each case.
With `NC(Cc1ccc(Oc2cc(I)c(O)c(I)c2)c(I)c1)C(=O)O` (stereo unspecified), the Potency result in test [2], in test [11], in [6], in test [3], in [8] and in test [9] was “inactive” each time. Also, the Potency result in test [10] was “inactive”.
`CC12CCC3C4CCC(=O)C(O)=C4CCC3C1CCC2OC(=O)CCC1CCCC1` (stereo unspecified): the Potency entry in [5], in [1], in test [11], in [6], in test [3] and in test [8] was “inactive” throughout. In addition, the Potency result in test [9] and in test [10] was “inactive” in each case.
As to `CC[C@@H](CO)Nc1nc(NCc2ccccc2)c2ncn(C(C)C)c2n1`, the call in [7] was inactive.
Consider `CN(C)[C@@H](Cc1ccccc1)c1ccccc1`, for which the Potency entry in test [11], in test [6], in test [9] and in [10] was “inactive” each time. Moreover, the Potency in [4] was 4.78 µM (active).
As for `COC(=O)C1C(OC(=O)c2ccccc2)CC2CCC1N2C` (stereo unspecified), the Potency result in test [5], in test [2], in [11], in test [6], in test [3] and in test [8] was “inactive” each time. The Potency result in test [9], in [10] and in [4] was “inactive” in each case.
For the compound `CC(=O)O[C@H]1C[C@H](O[C@H]2[C@@H](O)CC(O[C@H]3[C@@H](O)C[C@H](O[C@H]4CC[C@@]5(C)[C@H](CC[C@@H]6[C@@H]5CC[C@]5(C)[C@@H](C7=CC(=O)OC7)CC[C@]65O)C4)O[C@@H]3C)O[C@@H]2C)O[C@H](C)[C@H]1O[C@@H]1O[C@H](CO)[C@@H](O)[C@H](O)[C@H]1O` (stereo partly specified), the Potency result in test [11], in test [6], in [8], in test [10] and in [4] was “inactive” throughout.
Consider `C=C1C(=O)O[C@@H]2[C@H]3O[C@]3(C)CCC=C(C)CC[C@@H]12`, for which the compound was classed as inactive in test [7].
For the compound `CC(=O)[C@H]1CC[C@H]2C3CC[C@H]4C[C@H](O)CC[C@]4(C)C3CC[C@]12C` (stereo partly specified), the Potency result in test [5], in test [11], in test [3], in [8], in test [9] and in test [10] was “inactive” in each case.
In the case of `O=C(NC(=O)c1c(F)cccc1F)Nc1ccc(Cl)cc1`, the call in test [12] and in test [14] was inactive. The Potency result in test [13] and in test [15] was “inactive” each time. Besides, the max response in test [16] was -3.02%; in [17], -1.48%; in test [18], -7.3%.
For the compound `c1cnc2c(c1)ccc1cccnc12`, in test [12], the result was inactive.
On the same count and under the same terms, next, `CN1[C@H]2CC(OC(=O)[C@H](CO)c3ccccc3)C[C@H]1[C@H]1O[C@H]12` (stereo partly specified): “inactive”.
With `CC[C@]1([C@H]2O[C@@H]([C@@H]3O[C@](O)(CO)[C@@H](C)C[C@H]3C)C[C@H]2C)CC[C@@H]([C@]2(C)CC[C@@]3(C[C@@H](O)[C@@H](C)[C@@H]([C@H](C)[C@H](OC)[C@H](C)C(=O)O)O3)O2)O1`, the Potency result in [5] is “inactive”.
As for `CSc1nc(NC(C)C)nc(NC(C)C)n1`, the Potency result in test [13] and in test [15] was “inactive” in each case. Also, the call in [14] was inactive. The max response in test [17] is 8.44%; in test [18], 9.37%.
